Test results reported in PubChem BioAssay (NCI).
About 79,000 compounds went through this panel and 15% of them were active in at least one assay; those are over-represented in the sample as a whole. Values without a mark were called inactive. Calls of active or inactive are those of the source. Cut-off read from the data, not from the text of the source: active = growth inhibition above about 70%; inactive = the rest.

Experiments:
[1] = NCI Yeast Anticancer Drug Screen. Data for the rad50 strain (AID 155);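 note: 0% = growth of vehicle-only cultures of the same strain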; settings: S. cerevisiae rad50 strain growth inhibition, active compounds read high
In short: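 DNA repair mutant yeast, compound exposure, growth read-out; inhibition is taken relative to vehicle.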

[2] = NCI Yeast Anticancer Drug Screen. Data for the mec2-1 strain (AID 157); settings: S. cerevisiae mec2-1 strain, active compounds read high
In short: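 Yeast mec2-1 mutant treated with compound. Readout: growth inhibition vs vehicle controls.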

[3] = NCI Yeast Anticancer Drug Screen. Data for the sgs1 mgt1 strain (AID 161);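 note: 0% = growth of cultures given vehicle only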; settings: S. cerevisiae sgs1 mgt1 strain, active compounds read high
In short: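 Test agents were incubated with a DNA-repair-mutant yeast strain. Growth was then read and compared against vehicle-treated controls.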

[4] = NCI Yeast Anticancer Drug Screen. Data for the cln2 rad14 strain (AID 165);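 note: 0% = growth equal to vehicle treated cultures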; settings: S. cerevisiae cln2 rad14 strain, active compounds read high
In short: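 cln2 rad14 yeast strain; compound exposure; growth inhibition read vs vehicle controls.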

[5] = NCI Yeast Anticancer Drug Screen. Data for the bub3 strain (AID 167); settings: S. cerevisiae bub3 mutant strain, active compounds read high
In short: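 In this screen, a yeast mutant lacking normal mitotic checkpoint function is challenged with compound. Relative growth versus vehicle gives the inhibition value.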

[6] = NCI Yeast Anticancer Drug Screen. Data for the mlh1 rad18 strain (AID 175); settings: S. cerevisiae mlh1 rad18 strain growth inhibition, active compounds read high
In short: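 Yeast w/ defined DNA-repair lesions; compound exposure; growth vs vehicle controls → % inhibition.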

[7] = at 5.0 µM (retest, dose inferred, filed as 0.5)
[8] = at 50.0 µM (retest, dose inferred, filed as 5.0)

| SMILES | growth inhibition [1, 7] | growth inhibition [1, 8] | growth inhibition [2, 7] | growth inhibition [2, 8] | growth inhibition [3, 7] | growth inhibition [3, 8] | growth inhibition [4, 7] | growth inhibition [4, 8] | growth inhibition [5, 7] | growth inhibition [5, 8] | growth inhibition [6, 7] | growth inhibition [6, 8] | growth inhibition ([1]; at 50.0 µM) | growth inhibition ([3]; at 50.0 µM) | growth inhibition ([4]; at 50.0 µM) | growth inhibition ([5]; at 50.0 µM) | growth inhibition ([6]; at 50.0 µM) | growth inhibition ([2]; at 50.0 µM) |
| --- | --- | --- | --- | --- | --- | --- | --- | --- | --- | --- | --- | --- | --- | --- | --- | --- | --- | --- |
| O=[N+]([O-])/C=C/c1cccc([N+](=O)[O-])c1 | 98% (active) | 99% (active) | 99% (active) | 100% (active) | 100% (active) | 100% (active) | 35% | 99% (active) | 97% (active) | 100% (active) | -9% | 99% (active) |  |  |  |  |  |  |
| CC(=O)[CH-]C(C)=O.CC(=O)[CH-]C(C)=O.N=CC=N.[Sn+2] | 95% (active) | 98% (active) |  |  | 98% (active) | 99% (active) | 87% (active) | 97% (active) | 98% (active) | 99% (active) |  |  | 88.2% (active) | 94.2% (active) | 93.5% (active) | 93.3% (active) |  |  |
| CCC1CC[N-]CC1.CCC1CC[N-]CC1.N#C[S-].N#C[S-].[Cd] | 26% | 85% (active) | 16% | 56% | 11% | 71% (active) | 4% | 54% | 5% | 42% | -16% | 57% |  |  |  |  |  |  |
| CC1CCN(C(CC(=O)c2ccccc2)C(=O)c2ccccc2)CC1 (stereo not given) | 20% | 99% (active) | 7% | 100% (active) | 21% | 99% (active) | 9% | 99% (active) | 13% | 100% (active) | -2% | 98% (active) |  |  |  |  |  |  |
| COc1ccc(/C=C/[N+](=O)[O-])cc1 | 71% (active) | 99% (active) | 27% | 100% (active) | 65% | 100% (active) | 11% | 99% (active) | 14% | 99% (active) | -11% | 99% (active) |  |  |  |  |  |  |
| C/C(=N\NC(=S)N1CC2CCC(CC2)C1)c1nccs1 | 89% (active) | 98% (active) | 77% (active) | 99% (active) | 92% (active) | 99% (active) | 86% (active) | 98% (active) | 95% (active) | 99% (active) | 95% (active) | 98% (active) |  | 87% (active) | 87.2% (active) | 86.5% (active) |  |  |
| O=C(CF)CCl | 89% (active) | 98% (active) | 25% | 99% (active) | 88% (active) | 65% | 79% (active) | 99% (active) | 32% | 99% (active) | 69% | 98% (active) |  |  |  |  |  |  |
| O=C1C=C(N2CC2)C(=O)C=C1N1CC1 | 91% (active) | 98% (active) | 90% (active) | 99% (active) | 27% | 41% | 24% | 25% | 20% | 55% | 94% (active) | 97% (active) |  | 88% (active) | 89.2% (active) | 87.7% (active) |  |  |
| O=C(CBr)OCCBr | 59% | 99% (active) | 33% | 99% (active) | 73% (active) | 100% (active) | 25% | 98% (active) | 56% | 99% (active) | 29% | 98% (active) |  |  |  |  |  |  |
| [Cl][Sn]([c]1ccccc1)([c]1ccccc1)[c]1ccccc1 | 99% (active) | 98% (active) | 99% (active) | 99% (active) | 100% (active) | 99% (active) | 99% (active) | 99% (active) | 100% (active) | 99% (active) | 99% (active) | 98% (active) |  |  |  |  |  |  |
| COc1cc(/C=C/[N+](=O)[O-])cc(OC)c1OC | 34% | 99% (active) | 22% | 99% (active) | 48% | 100% (active) | 13% | 99% (active) | 19% | 100% (active) | -8% | 99% (active) |  |  |  |  |  |  |
| CCCCCCCNC(=O)CI | 42% | 99% (active) | 13% | 100% (active) | 33% | 100% (active) | 9% | 94% (active) | 52% | 100% (active) | 23% | 99% (active) |  |  |  |  |  |  |
| CN1C(=O)C2(C)SSC1(C)C(=O)N2C | 45% | 95% (active) |  |  | 43% | 96% (active) | 10% | 85% (active) | 17% | 93% (active) | 57% | 97% (active) | 97.2% (active) | 97.5% (active) | 87.7% (active) | 95.5% (active) | 98.6% (active) |  |
| O=[n+]1c2ccccc2n([O-])c2ccccc21 | 93% (active) | 98% (active) | 22% | 99% (active) | 61% | 99% (active) | 18% | 98% (active) | 0% | 99% (active) | 79% (active) | 98% (active) |  |  |  |  |  |  |
| C1CC[N-]CC1.C1CC[N-]CC1.N#C[S-].N#C[S-].[Cd] | 33% | 86% (active) | 18% | 69% | 15% | 81% (active) | 11% | 57% | 10% | 73% (active) | -4% | 66% |  |  |  |  |  |  |
| O=C([CH-]C(=O)c1ccccc1)c1ccccc1.O=C([CH-]C(=O)c1ccccc1)c1ccccc1.[CH2-]CCC.[CH2-]CCC.[Sn+4] | 83% (active) | 98% (active) |  |  | 86% (active) | 58% |  |  | 90% (active) | 93% (active) | 92% (active) | 99% (active) | 90.3% (active) | 93% (active) |  | 91.8% (active) | 90% (active) |  |
| CCC1(OC(=O)CNC)C(=O)OCc2c1cc1n(c2=O)Cc2cc3ccccc3nc2-1 (stereo not given) |  |  |  |  |  |  |  |  |  |  |  |  | 78.7% (active) | 76.3% (active) | 60.2% | 72% (active) |  | 83.7% (active) |
| CC[CH](C)[Sn](=[O])[c]1ccccc1 (stereo not given) | 15% | 95% (active) |  |  | 16% | 93% (active) |  |  | 10% | 96% (active) | 11% | 95% (active) | 81.1% (active) | 21.9% |  | 20.9% | 75.8% (active) |  |
| O=[N+]([O-])/C=C/c1ccc([N+](=O)[O-])cc1 | 96% (active) | 99% (active) | 81% (active) | 100% (active) | 99% (active) | 100% (active) | 31% | 99% (active) | 94% (active) | 100% (active) | 15% | 99% (active) |  |  |  |  |  |  |
| CCCCCCCCCCCCCC(=O)[O][Hg][c]1ccccc1 | 99% (active) | 93% (active) |  |  | 100% (active) | 99% (active) | 99% (active) | 98% (active) | 99% (active) | 99% (active) | 99% (active) | 99% (active) | 99.5% (active) | 99.6% (active) | 99.6% (active) | 99.5% (active) | 99.6% (active) |  |
